Rows were chosen to be rich in hits. Some 2.6% of all compounds tested hit in one or more screens of this group.
CF NFkB block – inhibitors of cystic fibrosis induced NF-kB | KKLEB NF-kB-GFP reporter, PAF-induced, GFP fluorescence overnight | AID 588850 | 0.86% of 360,000 active | inhibition, % at 5 µM;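 active = at least 50% inhibition at 5 µM, scaled per plate between neutral and stimulator controls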;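 note: PAF is a Pseudomonas aeruginosa culture filtrate used as stimulus; plate controls were PAF-stimulated DMSO wells for no effect and unstimulated DMSO wells for full effect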
EWS-Fli inh – EWS/Fli transcriptional activity inhibition | A673 NR0B1-luciferase reporter, viability-normalised | inhibition, % at 12.6 µM | 0.67% of 350,000 active;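 active = mean inhibition of at least 50% after viability correction, with every replicate also passing that limit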;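 note: firefly luciferase signal divided by Alamar Blue viability fluorescence both relative to DMSO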
KKLEB tox – CF airway cell cytotoxicity counter-screen | KKLEB CF airway cells viability, ATPlite luminescence, overnight; active compounds read low; cells stimulated with P. aeruginosa culture filtrate | activity change (cytotoxicity), % at 5 µM | 0.36% of 360,000 active;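 active = corrected activity change at or below -50% at 5 µM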
TROY signal inh – inhibitors of TROY-dependent NF-kB signaling; Q293 LMP1-TROYcd NF-kB luciferase reporter, 4 h; inhibition, % at 10 µM; 0.98% of 360,000 active; AID 1347056;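 active = compounds whose plate-normalised and pattern-corrected inhibition of the luciferase reporter signal at the single screening dose is 50% or more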
TWEAK Fn14 block – inhibitors of TWEAK-Fn14 interaction signaling. TWEAK-stimulated Fn14 reporter cells, luciferase luminescence, 8 h. inhibition, % at 10 µM. 2% of 360,000 active; in the data active = inhibition above about 50%
LGR2 antag – Drosophila LGR2 receptor signaling inhibition; HEK293 LGR2, CRE-luciferase, bursicon-stimulated, 4 h; inhibition, % at 9.99 µM; 0.35% of 380,000 active; AID 720647;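 active = drop in luminescence signal, shown as inhibition above about 50% in the replicate tests, limit read from the data, passing the limit was not always enough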;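 note: agonist challenge used bursicon conditioned medium at about half maximal strength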
* = called active by the depositor; · = not tested or not shown.

SMILES	CF NFkB block	EWS-Fli inh	KKLEB tox	TROY signal inh	TWEAK Fn14 block	LGR2 antag
N#Cc1cc(NC(=O)c2ccc(Cl)cc2)ccc1Sc1ccccc1	39.4	-10.0	-39.2	50.4*	64.2*	3.5
COC(=O)c1c(N)sc(C(=O)NCCc2ccccc2)c1C	-3.7	83.3*	-19.8	75.9*	99.4*	98.0*
O=C(Nc1nc(-c2ccccn2)cs1)C1CC(=O)N(c2ccc3c(c2)OCCO3)C1 (stereo unspecified)	1.5	21.9	-13.1	19.6	69.9*	0.5
Cc1ccc(O)c(C(=O)c2cnn(C(=O)c3cccc(S(=O)(=O)N(C)C)c3)c2)c1	46.4	-4.0	-0.1	40.5	62.8*	1.0
CN(C)c1ccc(NC2=C(Cl)C(=O)c3ccccc3C2=O)cc1	80.3*	36.3	-81.6*	42.5	102.0*	48.7
CN(C)c1ccc2c(=O)c3ccccc3oc2n1	1.1	-1.1	-6.2	-26.8	55.2*	4.9
CC(Oc1cc2oc(=O)cc(-c3ccccc3)c2cc1Cl)C(=O)NCC1CCC(C(=O)O)CC1 (stereo unspecified)	12.1	-8.8	4.0	4.2	5.9	·
O=C(O)c1ccc(OCCCCCCOC2CCCCO2)cc1 (stereo unspecified)	26.6	-0.5	-7.9	-5.1	-21.6	-5.3
O=C(N/N=C/c1cc(Cl)cc([N+](=O)[O-])c1O)NC12CC3CC(CC(C3)C1)C2	31.3	18.7	2.4	42.7	66.4*	38.7
CCCCC[C@H](O)/C=C/C1C(=O)C=C[C@H]1C/C=C\CCCC(=O)OC (stereo partly specified)	48.4	-3.7	1.8	12.2	58.5*	-13.7
C[C@H](CO)N1C[C@H](C)[C@@H](CN(C)S(=O)(=O)c2ccc(Cl)cc2)Oc2ccc(NC(=O)Cc3ccccc3)cc2C1=O	·	-0.3	·	·	·	5.0
Cc1noc(C)c1NC(=O)NCC[C@@H]1CC[C@@H](NC(=O)Nc2cccc(F)c2)[C@H](CO)O1	·	-4.9	·	·	·	-24.8
CCOc1ccc(NS(=O)(=O)c2cc(C(=O)N3CCCC3)ccc2Cl)cc1	29.7	4.1	-8.8	12.0	-12.7	-0.1
CCOc1ccccc1N(C(=O)c1snc(C(N)=O)c1N)C(C(=O)NCc1ccccc1)c1ccc(O)cc1 (stereo unspecified)	12.9	16.4	3.9	0.7	85.5*	-8.1
Cc1cc(C(=O)Nc2ccc(Cl)cc2)c(C)n1-c1ccccc1	-14.9	57.9*	-68.0*	89.2*	102.7*	82.0*
C[C@@H]1CN([C@@H](C)CO)C(=O)CCCn2cc(nn2)CO[C@@H]1CN(C)S(=O)(=O)c1ccccc1	·	-1.2	·	·	·	7.5
COc1cccc(NC(=O)Nc2ccc3c(c2)OC[C@@H](C)N(CC2CC2)C[C@@H](C)[C@H](OC)CN(C)C3=O)c1	·	-16.2	·	·	·	-2.6
O=C(O)[C@H]1[C@H](CO)[C@H]2Cn3c(ccc(-c4ccccc4)c3=O)[C@H]2N1Cc1ccccc1F	·	8.2	·	·	·	-5.8
COc1ccc2c(c1)c(C(C)=O)c(C)n2-c1ccccc1	35.7	-4.4	4.7	20.4	26.4	5.6
CCN(CC)C(=O)Cn1cc(SCC(=O)NCc2ccco2)c2ccccc21	-8.4	5.9	-15.4	10.6	5.4	14.3
CC(=O)Nc1ccc(S(=O)(=O)NC2=NCN(c3ccc([N+](=O)[O-])cc3)CN2)cc1	-7.7	·	-9.3	-7.1	16.4	0.8
Cc1ccc(NC(=O)c2cc(C(C)(C)C)nn2Cc2ccccc2)cc1	-9.9	-58.2	-4.0	7.8	-32.1	4.8
CSc1ncc(Cl)c(C(=O)Nc2nnc(SC/C=C/c3ccccc3)s2)n1	-8.2	·	11.2	30.2	-12.3	-4.5
CN(C)S(=O)(=O)c1ccc(C(=O)NCCN2C(=O)S/C(=C\c3cccnc3)C2=O)cc1	-13.1	1.4	3.3	3.1	-6.9	-8.3
Cc1ccc(-n2cc(C(=O)c3ccc(F)cc3)nn2)cc1Cl	0.9	·	-3.3	41.1	52.6*	·
O=C(O)CC/C(=C\c1ccc(N2CCOCC2)c([N+](=O)[O-])c1)c1nc2ccccc2s1	11.5	-14.5	-0.2	32.6	-11.4	-15.6
Cc1cccc(/C=C/c2onc(C)c2[N+](=O)[O-])n1	·	41.4	·	·	·	70.5*
C[C@H](CO)N1C[C@H](C)[C@@H](CN(C)C(=O)c2ccncc2)OCCCC[C@H](C)Oc2ccc(NS(=O)(=O)c3cccs3)cc2C1=O	·	-9.5	·	·	·	-10.9
